# Unmarked numbers belong to inactive results. Records with an inconclusive call do not appear. Entries that show only a call come without a potency. The source made the active and inactive calls. Unless noted, calls follow the shape of the dose curve; as a rule, active = well fitted curve in the direction sought with a large enough effect; inconclusive = small, poorly fitted or top-dose-only effect, or another doubt; inactive = no such curve, though single readings can be large; an effect the other way counts as inactive or inconclusive. Starred links: 1 amine or outer side, 2 acyl side, 3 side chain; linkers in the order of their positions; H or OH if unused. Positions of bridges follow the written chain, without caps; N, C: chain ends. Non-standard residues stand in square brackets, D forms with d. Residues, ends and D or L forms follow the SMILES beside them. ξ: configuration not given here. *: point of attachment. X3 = C[C@@H](Oc1ccc([C@H](N[*:1])C(=O)[*:2])cc1)[C@]1(/C=C\C(=O)[*:3])CO1; d(aIle) = CC[C@H](C)[C@@H](N)C(=O)O; X2 = CC(C)[C@@H](O)C(C)C(=O)*; ξNMeF = CNC(Cc1ccccc1)C(=O)O; ξT = CC(O)C(N)C(=O)O; ξS = NC(CO)C(=O)O
# What was measured:
# [1] = Panc-1005 Cancer Cell Toxicity qHTS against the NCATS CANVASS Library (AID 1347349); also: nearly all actives have a fitted effect of over 60% in size; also: potency is read from the fitted curve at half-maximal effect
# Outline: (§1)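 Per well, 1000 cells; exposure 72 h with compound at 11 final concentrations; readout CellTiter-Glo luminescence.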
# [2] = UWB1.289-WTBRCA1 Cancer Cell Toxicity qHTS against the NCATS CANVASS Library (AID 1347354)
# Outline: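 First, 1000 cells go into each well and rest for 4 hours. Next, an 11-point dilution range is pinned in. Plates then incubate 72 hours before CellTiter-Glo addition and luminescence reading.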
# [3] = G06 Cancer Cell Toxicity qHTS against the NCATS CANVASS Library (AID 1347368); also: nearly all actives have a fitted effect of over 60% in size; also: potency is read from the fitted curve at half-maximal effect
# Outline: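 Cells were plated at 500 per well, then compounds were added over an 11-point range. After 72 hr at 37C, CellTiterGlo was added and luminescence measured as ATP content.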
# [4] = target: Glucocorticoid receptor (Homo sapiens) (UniProt P04150); test: GR-GFP Redistribution (AID 450;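 active = compounds whose dose series gives a full or clear partial fitted curve of increased nuclear translocation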; also: potency is read from the fitted curve at half-maximal effect); details: U2OS GR-GFP nuclear translocation, laser cytometry, 2 h
# [5] = target: Glucocorticoid receptor (Homo sapiens) (UniProt P04150); test: GR-EFC Redistribution (AID 451; calls by dose curve; also: potency is read from the fitted curve at half-maximal effect); details: CHO-K1 GR-EFC translocation, beta-gal luminescence, 2 h
# Outline: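 CHO-K1 cells stably expressing nuclear-localized β-gal enzyme acceptor and GR fused C-terminally to the enzyme donor fragment; ligand-driven nuclear translocation restores β-gal by complementation. Compounds titrated up to 46 uM final, 2 h at 37 °C; luminescence read.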
# [6] = target: Mitogen-activated protein kinase 10 (Mus musculus) (UniProt Q61831); test: JNK3 AlphaScreen Assay (AID 530; active = well fitted curve in either direction with a large enough effect, not every such curve was filed as active;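 also: kinase came from lysate of stimulated human HepG2 cells; signal reports phosphorylation of biotinylated GST-cJun 1-79 at Ser73 with 10 µM ATP; series mostly up to about 57 µM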)
# Outline: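 Phosphorylation of biotinylated GST-cJun(1-79) at Ser73 is measured by AlphaScreen proximity luminescence. Enzyme is JNK3 in HepG2 lysates activated with interleukin-1beta and tumor necrosis factor alpha; ATP is 10 uM final.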
# [7] = target: 3',5'-cyclic-AMP phosphodiesterase 4B (Homo sapiens) (UniProt Q07343); test: qHTS Assay for Inhibitors of PDE-IV (AID 607; active = well fitted activation curve with a large enough effect in the main read-out, with a control signal flat, not every such curve was filed as active)
# Outline: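 Cell-based read-out of cAMP via a modified cyclic nucleotide-gated channel and membrane potential dye (535/590 nm) in HEK293 cells expressing PDE4 endogenously. Compounds tested up to 22.9 uM final; 100 uM RO 20-1724 reference.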
# [8] = UWB1.289 Cancer Cell Toxicity qHTS against the NCATS CANVASS Library (AID 1347347); also: nearly all actives have a fitted effect of over 60% in size; also: potency is read from the fitted curve at half-maximal effect
# Outline: as §1
# Sequence of Glucocorticoid receptor (Homo sapiens) (P04150 whole entry, looked up, the tested form may be a part): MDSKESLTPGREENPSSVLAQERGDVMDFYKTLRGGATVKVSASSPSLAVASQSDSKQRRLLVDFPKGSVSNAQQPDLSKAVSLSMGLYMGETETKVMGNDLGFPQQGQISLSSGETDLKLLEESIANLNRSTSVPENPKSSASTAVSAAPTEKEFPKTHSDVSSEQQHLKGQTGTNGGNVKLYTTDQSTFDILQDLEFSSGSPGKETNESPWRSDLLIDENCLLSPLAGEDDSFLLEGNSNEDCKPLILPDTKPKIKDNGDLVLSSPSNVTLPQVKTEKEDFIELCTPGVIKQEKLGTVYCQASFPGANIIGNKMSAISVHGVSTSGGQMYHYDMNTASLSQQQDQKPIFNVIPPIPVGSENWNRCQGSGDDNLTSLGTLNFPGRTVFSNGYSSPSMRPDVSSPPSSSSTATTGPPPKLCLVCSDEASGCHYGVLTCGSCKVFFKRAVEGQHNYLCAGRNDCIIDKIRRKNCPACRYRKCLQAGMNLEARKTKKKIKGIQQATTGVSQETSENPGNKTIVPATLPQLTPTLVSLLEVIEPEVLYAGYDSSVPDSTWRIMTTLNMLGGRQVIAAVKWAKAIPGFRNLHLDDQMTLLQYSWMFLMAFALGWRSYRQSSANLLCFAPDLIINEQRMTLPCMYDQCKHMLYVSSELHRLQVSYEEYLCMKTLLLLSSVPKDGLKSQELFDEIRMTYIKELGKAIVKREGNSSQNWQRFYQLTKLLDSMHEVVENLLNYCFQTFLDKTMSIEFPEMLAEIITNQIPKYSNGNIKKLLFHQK
# Sequence of 3',5'-cyclic-AMP phosphodiesterase 4B (Homo sapiens) (Q07343 whole entry, looked up): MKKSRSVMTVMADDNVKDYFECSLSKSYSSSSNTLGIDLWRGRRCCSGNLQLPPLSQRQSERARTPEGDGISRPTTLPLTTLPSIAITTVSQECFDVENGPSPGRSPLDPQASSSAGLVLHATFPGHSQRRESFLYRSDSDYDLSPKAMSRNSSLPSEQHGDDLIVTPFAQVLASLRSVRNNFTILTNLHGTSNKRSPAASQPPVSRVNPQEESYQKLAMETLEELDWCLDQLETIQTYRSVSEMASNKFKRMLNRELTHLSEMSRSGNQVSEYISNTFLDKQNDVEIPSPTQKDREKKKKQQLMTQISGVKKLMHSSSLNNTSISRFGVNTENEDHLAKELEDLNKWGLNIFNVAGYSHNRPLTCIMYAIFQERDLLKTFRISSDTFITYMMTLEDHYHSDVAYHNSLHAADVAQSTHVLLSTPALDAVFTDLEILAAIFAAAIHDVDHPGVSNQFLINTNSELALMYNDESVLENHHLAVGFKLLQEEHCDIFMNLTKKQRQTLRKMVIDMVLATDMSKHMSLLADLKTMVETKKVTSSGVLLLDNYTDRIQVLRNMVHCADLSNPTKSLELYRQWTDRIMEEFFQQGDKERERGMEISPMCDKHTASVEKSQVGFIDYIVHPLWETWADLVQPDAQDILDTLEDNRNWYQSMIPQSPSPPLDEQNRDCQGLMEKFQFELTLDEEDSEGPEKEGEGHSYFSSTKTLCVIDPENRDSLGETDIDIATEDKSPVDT
compound,measurement,setting,value
CCCC[C@@H]1CC[C@H]2CCCC(CCCO)N12 (stereo not given in full),Potency,[1],inactive
same,Potency,[2],inactive
same,Potency,[3],inactive
C=C[C@H]1CN2CCc3c([nH]c4cccc(OC)c34)[C@@H]2C[C@@H]1/C(=C\OC)C(=O)OC,Potency,[1],inactive
same,Potency,[2],inactive
CC[C@@H]1CN2CCC3(Nc4cccc(OC)c4C3=O)[C@@H]2C[C@@H]1/C(=C\OC)C(=O)OC (stereo not given in full),Potency,[1],inactive
same,Potency,[2],inactive
same,Potency,[3],inactive
COC1C(O)C(C)OC(OC2C(Oc3cccc4c(O)c5c(=O)oc6ccc(C)c7c(=O)oc(c34)c5c67)OC(C)C(O)C2O)C1O (stereo not given),Potency,[1],16.8 µM (active)
same,Potency,[3],9.35 µM (active)
CO[C@H]1C[C@H](O[C@H]2[C@@H](O)C[C@H](O[C@H]3CC[C@]4(C=O)[C@H]5CC[C@]6(C)C(C7=CC(=O)OC7)CC[C@]6(O)[C@@H]5CC[C@]4(O)C3)O[C@@H]2C)O[C@H](C)[C@H]1O[C@H]1C[C@@H](OC)[C@@H](O[C@@H]2O[C@H](CO)[C@@H](O)[C@H](O)[C@H]2O)[C@@H](C)O1 (stereo not given in full),Potency,[3],0.264 µM (active)
CN(C)[C@@H]1C(=O)C(C(N)=O)=C(O)[C@]2(O)C(=O)C3=C(O)c4c(O)cccc4[C@@](C)(O)[C@@H]3C[C@@H]12,Potency,[4],> 46 µM
same,Potency,[5],> 46 µM
same,outcome,[6],inactive
same,Potency,[7],inactive
CC[C@]12C=CCN3CC[C@]4(C(=C(C(=O)OC)C1)Nc1ccccc14)[C@@H]32,Potency,[8],inactive
same,Potency,[1],inactive
same,Potency,[2],inactive
C/C=C1/CN2C3CC1C1=CCC(=O)N4c5ccccc5[C@@]3(C[C@@H]2C2=C[C@H]3C5CC6N(CC[C@@]67c6ccccc6N(C2=O)[C@@H]37)C/C5=C/C)[C@H]14 (stereo not given in full),Potency,[1],14.9 µM (active)
same,Potency,[3],20.9 µM (active)
CC[C@H](C)[C@H]1NC(=O)[C@@H](NC(=O)C(C)[C@H](O)C(C)C)[C@@H](C)OC(=O)C2COC(=O)CNC(=O)/C=C\[C@]3(CO3)[C@@H](C)Oc3ccc(cc3)[C@H](NC1=O)C(=O)N(C)C(Cc1ccccc1)C(=O)NC(C(C)O)C(=O)N2 (stereo not given in full) (X2-T[d(aIle)][X3][ξNMeF][ξT][ξS]; ester 1-C; linker 3-6 via G),Potency,[1],inactive
same,Potency,[2],inactive
CCCCC1CC[C@H]2CCCC(CCC)N12 (stereo not given in full),Potency,[1],inactive
same,Potency,[2],inactive
same,Potency,[3],inactive
CC[C@@H]1CN2CCc3c([nH]c4cccc(OC)c34)[C@@H]2C[C@@H]1/C(=C\OC)C(=O)OC,Potency,[3],23.5 µM (active)
C1=C2CCCN[C@H]2C2CC1[C@H]1CCCCN1C2 (stereo not given in full),Potency,[8],inactive
same,Potency,[1],inactive
same,Potency,[2],inactive
C/C=C/[C@@H]1[C@H]2C[C@@H](C)CC[C@@H]2C(C)=C[C@H]1C(=O)c1c(O)c(-c2ccc(O)cc2)c[nH]c1=O,Potency,[8],21.1 µM (active)
CC(C)CC1C(=O)O[C@H](C(C)C)C(=O)N(C)C(CC(C)C)C(=O)O[C@@H](C(C)C)C(=O)N(C)C(CC(C)C)C(=O)O[C@H](C(C)C)C(=O)N(C)C(CC(C)C)C(=O)O[C@@H](C(C)C)C(=O)N1C (stereo not given in full),Potency,[1],6.68 µM (active)
C[N+](C)(C)CCc1c[nH]c2ccccc12,Potency,[8],inactive
same,Potency,[1],inactive
same,Potency,[2],inactive
same,Potency,[3],inactive

# From PubChem BioAssay (NCATS)
